Source: PubChem BioAssay (NCATS)
“And” between values parts separate entries of the source, which are not always exact repeats. Equal values may be shown once. Values without a mark were called inactive. Inconclusive results are not listed. Where a call stands in place of a potency, no number is given. The source made the active and inactive calls. Unless noted, calls come from the whole dose curve; as a rule, active = well fitted curve in either direction with a large enough effect (not every such curve was filed as active); inconclusive = small, poorly fitted or top-dose-only effect, or another doubt; inactive = flat fitted curve, though single readings scatter.

What was measured:
[1] = Stat Signaling Pathway (AID 446); conditions: ME-180 SIE beta-lactamase reporter, IL-6 stimulated, 5 h; series mostly up to 17.2 µM;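 note: ME-180 cervical cancer cells given 40 pM IL-6 alongside compound; SIE-controlled beta-lactamase reporter measured as 460/530 nm FRET emission ratio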
How it was run: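 ME-180 SIE-bla cells; overnight plating; cpd + IL-6 40 pM, 5 h, 37 C; LiveBLAzer 2.5 h RT; 460/530 nm emission ratio. Normalized to 300 pM IL-6 and 125 nM JAK inhibitor controls.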

[2] = molecular target: Glucocorticoid receptor (Homo sapiens) (UniProt P04150); experiment: GR-GFP Redistribution (AID 450;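 active = compounds whose dose series gives a full or clear partial fitted curve of increased nuclear translocation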; note: potency is the fitted concentration of half-maximal effect); conditions: U2OS GR-GFP nuclear translocation, laser cytometry, 2 h
[3] = molecular target: Glucocorticoid receptor (Homo sapiens) (UniProt P04150); experiment: GR-EFC Redistribution (AID 451; calls by dose curve; note: potency is the fitted concentration of half-maximal effect); conditions: CHO-K1 GR-EFC translocation, beta-gal luminescence, 2 h
How it was run: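 Translocation of GR-ED fusion to nuclear EA restores b-gal, read by luminescence after 1 h room-temperature detection. Engineered CHO-K1 biosensor cells, 1,000/well, exposed 2 h at 37 C to titrations up to 46 uM final.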

[4] = molecular target: 3',5'-cyclic-AMP phosphodiesterase 4B (Homo sapiens) (UniProt Q07343); experiment: qHTS Assay for Inhibitors of PDE-IV (AID 607; active = well fitted activation curve with a large enough effect in the main read-out, with a control signal flat, not every such curve was filed as active); conditions: HEK293 ACTOne CNG channel cells, membrane potential fluorescence; series mostly up to 22.9 µM
How it was run: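 ACTOne HEK293 cells carry a modified cAMP-gated CNG channel and express endogenous PDE4; plated 1000 cells/well, compounds up to 22.9 uM final. Membrane-potential dye fluorescence (ex 535/em 590) was read; parental cells received 10 uM forskolin + 100 uM RO 20-1724.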

Glucocorticoid receptor (Homo sapiens), sequence (P04150 whole entry, looked up, the tested form may be a part): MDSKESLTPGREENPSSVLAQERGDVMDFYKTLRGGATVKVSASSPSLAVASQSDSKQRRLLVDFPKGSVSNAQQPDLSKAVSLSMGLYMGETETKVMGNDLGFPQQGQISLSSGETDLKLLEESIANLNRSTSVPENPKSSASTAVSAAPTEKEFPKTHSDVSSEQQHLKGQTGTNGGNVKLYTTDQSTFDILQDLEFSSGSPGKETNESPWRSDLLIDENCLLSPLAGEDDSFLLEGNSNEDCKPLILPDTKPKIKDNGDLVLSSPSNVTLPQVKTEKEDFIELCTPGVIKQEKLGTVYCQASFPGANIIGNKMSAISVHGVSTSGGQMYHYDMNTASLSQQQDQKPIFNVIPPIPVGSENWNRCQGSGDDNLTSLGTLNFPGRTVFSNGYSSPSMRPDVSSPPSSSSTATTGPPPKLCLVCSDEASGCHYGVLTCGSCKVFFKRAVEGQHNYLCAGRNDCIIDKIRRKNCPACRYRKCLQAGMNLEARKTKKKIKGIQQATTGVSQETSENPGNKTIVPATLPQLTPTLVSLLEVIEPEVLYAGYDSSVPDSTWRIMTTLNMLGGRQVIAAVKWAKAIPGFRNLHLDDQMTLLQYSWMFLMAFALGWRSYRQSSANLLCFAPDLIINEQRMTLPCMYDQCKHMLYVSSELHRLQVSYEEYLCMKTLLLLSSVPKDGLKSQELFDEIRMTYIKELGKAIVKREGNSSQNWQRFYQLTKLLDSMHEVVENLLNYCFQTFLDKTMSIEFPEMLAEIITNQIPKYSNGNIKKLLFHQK
3',5'-cyclic-AMP phosphodiesterase 4B (Homo sapiens), sequence (Q07343 whole entry, looked up): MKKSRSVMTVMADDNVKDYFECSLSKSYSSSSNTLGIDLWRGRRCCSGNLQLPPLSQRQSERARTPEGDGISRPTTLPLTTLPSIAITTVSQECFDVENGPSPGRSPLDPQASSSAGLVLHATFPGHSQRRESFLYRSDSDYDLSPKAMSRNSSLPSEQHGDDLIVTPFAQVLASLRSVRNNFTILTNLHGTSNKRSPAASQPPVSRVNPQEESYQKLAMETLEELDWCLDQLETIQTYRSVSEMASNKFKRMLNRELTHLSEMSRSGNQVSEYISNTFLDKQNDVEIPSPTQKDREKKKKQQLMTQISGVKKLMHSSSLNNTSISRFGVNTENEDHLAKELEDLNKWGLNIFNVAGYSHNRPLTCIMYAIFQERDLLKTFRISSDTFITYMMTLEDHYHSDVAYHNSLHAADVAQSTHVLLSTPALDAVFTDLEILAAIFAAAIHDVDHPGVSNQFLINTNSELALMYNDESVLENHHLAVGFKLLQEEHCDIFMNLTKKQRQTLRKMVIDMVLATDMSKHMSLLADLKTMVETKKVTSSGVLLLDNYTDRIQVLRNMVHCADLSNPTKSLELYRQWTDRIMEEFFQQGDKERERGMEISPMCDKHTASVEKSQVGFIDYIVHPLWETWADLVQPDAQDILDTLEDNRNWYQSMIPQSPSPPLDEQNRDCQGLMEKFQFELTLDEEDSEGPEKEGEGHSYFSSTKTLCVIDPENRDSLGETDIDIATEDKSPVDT

SMILES | outcome [1] | Potency [2] | Potency [3] | outcome [4]
NC(N)=NCCCCN=C(N)N | inactive | > 46 µM and > 20.6 µM | > 46 µM and > 20.6 µM | inactive
CC(=O)[C@@]1(O)CC[C@H]2[C@@H]3C[C@H](C)C4=CC(=O)CC[C@]4(C)[C@H]3CC[C@@]21C | inactive | 0.00082 µM (active) |  | 
OC(CCCN1CCCCC1)(c1ccccc1)c1ccccc1 | inactive |  |  | 
Brc1ccc([C@H]2CN3CCSC3=N2)cc1 | inactive | > 46 µM | > 46 µM | inactive
CC(=O)OCC[N+](C)(C)C | inactive | > 20.6 µM |  | 
Cc1ncc(CO)c(CO)c1O | inactive |  |  | inactive
CC(=O)Nc1c(I)c(NC(C)=O)c(I)c(C(=O)O)c1I | inactive | > 20.6 µM |  | 
O=C(CCCCC(=O)Nc1c(I)cc(I)c(C(=O)O)c1I)Nc1c(I)cc(I)c(C(=O)O)c1I | inactive | > 20.6 µM | > 20.6 µM | inactive
OCCOCCN1CCN(C(c2ccccc2)c2ccc(Cl)cc2)CC1 (configuration not stated) | inactive |  |  | 
CC(NCCC(c1ccccc1)c1ccccc1)c1ccccc1 (configuration not stated) | inactive | > 20.6 µM |  | 
C[N+](C)(C)CCO | inactive |  |  | inactive
CCOC(=O)NNc1nncc2ccccc12 | inactive | > 20.6 µM | > 20.6 µM | inactive
CCCCCC(=O)O[C@]1(C(C)=O)CC[C@H]2[C@@H]3CCC4=CC(=O)CC[C@]4(C)[C@H]3CC[C@@]21C | inactive | 0.00527 µM (active) |  | 
